Compound activity from PubChem.
Hits are enriched below; roughly 6.7% of the tested compounds scored in any of these assays.
BoNT A protease: inhibitors of Botulinum neurotoxin A light chain protease; multiplex microsphere protease substrate cleavage, flow cytometry; inhibition, % at 10 µM; 360,000 compounds, 0.17% hits; AID 588499; in the data active means inhibition above about 30%; inconclusive means no clear call, values can overlap the other calls; further: plate controls were buffer without enzyme for full effect and enzyme alone for no effect
Autofluor counter: counter-screen for toxin protease inhibitors: compound fluorescence | compound autofluorescence counterscreen, microsphere flow cytometry; hits give high values | fluorescence intensity (no concentration beside the values) | 360,000 compounds, 3.1% hits | AID 624483; in the data active means fluorescence intensity above about 16000; inconclusive means no clear call, values can overlap the other calls
FBA Mtb inh: inhibits M. tuberculosis FBA enzyme; P9WQA3; purified M. tuberculosis FBA, fluorescence read-out; inhibition, % at 1 µM; 360,000 compounds, 2.3% hits; AID 588726;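 further: 0% = vehicle and 100% = reference inhibitor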
Anthrax LF inh2: inhibitors of Bacillus anthracis lethal factor protease. 360,000 compounds, 0.12% hits. AID 588501. multiplex microsphere protease cleavage assay, LF. inhibition, % at 10 µM. P15917; in the data active means inhibition above about 30%; inconclusive means no clear call, values can overlap the other calls; further: plate controls were buffer without enzyme for full effect and enzyme alone for no effect
Target sequence (P15917 whole entry, looked up): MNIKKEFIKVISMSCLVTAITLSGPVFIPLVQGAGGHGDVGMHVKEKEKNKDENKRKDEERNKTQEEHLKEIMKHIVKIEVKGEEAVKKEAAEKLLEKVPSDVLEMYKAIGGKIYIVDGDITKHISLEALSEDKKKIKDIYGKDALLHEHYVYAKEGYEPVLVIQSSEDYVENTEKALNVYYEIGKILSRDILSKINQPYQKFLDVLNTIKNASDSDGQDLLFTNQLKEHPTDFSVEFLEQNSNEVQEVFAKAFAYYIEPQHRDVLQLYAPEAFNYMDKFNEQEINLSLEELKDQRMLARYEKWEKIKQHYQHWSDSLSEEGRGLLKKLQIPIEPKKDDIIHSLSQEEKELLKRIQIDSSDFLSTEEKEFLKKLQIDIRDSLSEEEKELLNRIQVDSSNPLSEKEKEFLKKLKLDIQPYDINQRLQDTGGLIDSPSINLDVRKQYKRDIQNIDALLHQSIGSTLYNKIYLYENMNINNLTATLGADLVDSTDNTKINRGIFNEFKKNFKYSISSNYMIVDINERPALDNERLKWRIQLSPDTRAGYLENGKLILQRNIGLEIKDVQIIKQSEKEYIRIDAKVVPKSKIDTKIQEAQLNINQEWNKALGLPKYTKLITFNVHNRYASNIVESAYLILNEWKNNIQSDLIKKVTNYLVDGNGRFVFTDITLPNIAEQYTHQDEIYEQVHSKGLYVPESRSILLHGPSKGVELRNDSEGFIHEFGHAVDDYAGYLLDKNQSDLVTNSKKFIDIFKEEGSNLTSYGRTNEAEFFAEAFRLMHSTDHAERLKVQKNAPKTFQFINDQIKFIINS
GDH-TPI counter-1: counter-screen for M. tuberculosis FBA inhibitors: GDH-TPI coupled enzymes; inhibition, % at 4.8 µM; GDH-TPI coupled enzyme counterscreen, NADH absorbance; 360,000 compounds, 1.2% hits; in the data active means inhibition above about 30%;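 further: 0% = DMSO wells and 100% = wells lacking the enzyme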
BoNT-F LC inh: blocks Botulinum neurotoxin F light chain protease; Multiplex microsphere protease cleavage assay, flow cytometry; inhibition, % at 10 µM; 360,000 compounds, 0.22% hits; AID 588497; in the data active means inhibition above about 35%, passing the limit was not always enough; inconclusive means no clear call, values can overlap the other calls; further: plate controls were buffer without enzyme for full effect and enzyme alone for no effect
Mtb FBA inh conf: confirmation of M. tuberculosis fructose-bisphosphate aldolase inhibitors | shares compounds with FBA Mtb inh | purified M. tuberculosis FBA, fluorescence read-out | inhibition, % at 1 µM | 5,600 compounds, 78% hits;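 further: 0% = vehicle wells and 100% = reference inhibitor wells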
GDH-TPI counter-2: inhibits GDH-TPI coupling enzymes, flagging Mtb FBA hits. shares compounds with FBA Mtb inh. GDH-TPI coupled enzyme counterscreen, fluorescence. inhibition, % at 1 µM. 5,600 compounds, 81% hits; in the data active means inhibition above about 10%
* = called active by the depositor; ? = inconclusive; / = no result shown; + = active, no number. Unless noted, no stated cut-off is given here; in the data, active means inhibition above about 27%; inactive means the rest.

SMILES	BoNT A protease	Autofluor counter	FBA Mtb inh	Anthrax LF inh2	GDH-TPI counter-1	BoNT-F LC inh	Mtb FBA inh conf	GDH-TPI counter-2
CCOCCCNC(=O)c1cc2cc3cc(OC)ccc3nc2o1	5	3995	110*	-3	2	23	91*	66*
Cc1ccc2nc3c(cc(C(=O)NCc4ccco4)c(=N)n3Cc3ccco3)c(=O)n2c1	0	4712	42*	-1	14	-7	49*	36*
CC1CCCCN1Cc1c(O)ccc2c(=O)c(-c3ccc(Cl)cc3Cl)coc12 (stereo unspecified)	-1	3322	62*	8	18	?	+	+
O=C(Cn1c(=O)n(Cc2ccco2)c(=O)c2c3c(sc21)CCCC3)Nc1ccccc1	0	2482	10	-2	0	10	/	/
CCOC(=O)c1sc(NC(=O)CSc2nc(C)cc(C)c2C#N)c(C#N)c1C	0	3979	-1	-4	-3	16	/	/
CC(=O)N(C1=NCCCS1)c1ccc(F)cc1	0	10990	0	-3	-6	1	/	/
N#Cc1nc(Cc2ccccc2)oc1NCc1ccccc1	0	4905	-8	-3	1	6	/	/
CC(C(=O)NC(C)(C)C)N1C(=O)c2cccc3cccc(c23)C1=O (stereo unspecified)	1	4754	27*	2	9	-2	3	5
Cc1ccc(C(=O)NCCn2ccc3ccccc32)cc1[N+](=O)[O-]	4	4905	8	1	-4	-4	/	/
Cc1cc(OC(C)C(=O)N[C@H](C(=O)O)c2ccccc2)c2c3c(c(=O)oc2c1)CCC3 (stereo partly specified)	-1	5558	108*	-2	3	-8	144*	105*
N#Cc1ccc(-c2ccc3c(c2)OCO3)nc1SCC(=O)OCc1ccccc1	0	4217	60*	4	5	15	67*	44*
CC(Nc1cc(N2CCCC2)ccc1[N+](=O)[O-])c1ccccc1 (stereo unspecified)	0	2982	-2	-4	11	-11	/	/
CCOC(=O)c1[nH]c2ccc(OCC)cc2c1NC(=O)CN1CCCC(C)C1 (stereo unspecified)	0	2893	38*	-4	8	-7	49*	47*
CSc1nsc(SC)c1NC(=O)OCc1ccccc1	0	10862	1	-3	-3	-5	/	/
N#Cc1c(NC(=O)Cn2c(=O)oc3ccccc32)oc(-c2ccccc2)c1-c1ccccc1	0	2968	2	3	4	10	/	/
COCCNCCCOc1ccc(Cl)cc1Br	1	2530	0	-1	-2	1	/	/
Cc1cc(C(=O)N(Cc2nnc(-c3ccc(Cl)cc3)o2)C(C)C)c2ccccc2n1	-3	6803	1	-8	3	0	/	/
c1nc2sc3c(c2c2nnnn12)CCC3	0	23437*	36*	-2	2	0	10	3
CC[C@H]1C(c2ccc(F)cc2)=NN(c2ccccc2)[C@@H]1CO	0	3877	30*	-6	14	0	65*	63*
CCOc1c2ccc(C(=O)NCc3ccco3)cc2nn1CCOC	0	3666	39*	6	6	-2	+	+
O=C(Nc1cccc(S(=O)(=O)Nc2ccc(Cl)cc2)c1)c1ccccn1	0	3054	7	-11	9	-5	/	/
Cc1cc(OCC(=O)N2CCC[C@@H]2C(=O)O)c2c(C)c(C)c(=O)oc2c1	0	5252	84*	-1	8	10	123*	98*
COc1ccccc1C1=NN(C2=NN=C(N)Cc3ncnn32)C(O)(C(F)(F)F)C1 (stereo unspecified)	-1	3256	35*	-10	4	2	9	1
O=c1[nH]c(CCl)nc2cc(-c3ccc(F)cc3)sc12	-2	4742	3	-1	3	-2	/	/
COc1ccc(N/N=C(\C#N)C(=N)N2CCOCC2)cc1	0	3805	-8	-2	-1	-15	/	/
SMILES	BoNT A protease	Autofluor counter	FBA Mtb inh	Anthrax LF inh2	GDH-TPI counter-1	BoNT-F LC inh	Mtb FBA inh conf	GDH-TPI counter-2
CCOC(=O)c1c(NC(=O)c2c(N)n(CCCOC)c3nc4ccccc4nc23)sc2c1CCCC2	2	4496	-3	-2	1	3	/	/
Fc1cccc(Cl)c1Cn1nnc(-c2ccc3c(c2)OCO3)n1	-1	4584	0	-1	15	-18	/	/
CCOC(=O)CCc1c(C)nc2cc(-c3ccccc3OC)[nH]n2c1=O	1	5806	28*	-2	-6	2	138*	124*
Cc1[nH]n(-c2ccccc2)c(=O)c1CCO	-1	4688	2	10	1	1	/	/
C=CCOc1ccc(C2C(C#N)=C(N)N(Nc3ccccc3)C3=C2C(=O)CCC3)cc1OC (stereo unspecified)	-1	3289	29*	-8	10	-6	124*	91*
O=C(CSc1nnc2scc(-c3ccccc3)n12)Nc1nsc(-c2ccc(Cl)cc2)n1	0	2910	-1	0	-2	-5	/	/
COC(=O)Nc1nncs1	-27	3025	50*	-40	12	?	145*	130*
O=C(NNC(=O)c1cc2cc3ccccc3nc2s1)c1cccc(Cl)c1	1	2033	3	-3	9	0	/	/
O=C(c1ccc(Cl)cc1)N1CCC2(CC1)OCCO2	-1	3627	2	4	-1	24	/	/
O=C(NCc1cccs1)c1ccccc1[N+](=O)[O-]	0	2552	2	0	-4	-6	/	/
COc1ccc2cc(-c3ccon3)ccc2c1	-3	3749	34*	-3	6	-1	105*	99*
CNC(=O)c1cc2c(ccc3ccccc32)o1	-2	2046	51*	-3	11	-7	127*	102*
CC(C)CSc1nc2ccccc2n1CC(=O)O	0	3619	4	-2	0	5	/	/
COc1cc2c(cc1OC)CN(CC(=O)Nc1ccccc1C#N)CC2	0	4730	65*	3	1	3	156*	176*
